IL-1B inflam inh: blocks inflammasome-driven IL-1 beta release; THP-1 LPS/ATP IL-1B secretion, AlphaLISA, 16 h; active compounds read low; activity change, % at 57.5 µM; 360,000 compounds, 4.7% hits; in the data active = activity change below about -50%; inconclusive = mostly about -30% to -49%; also: % is scaled to controls: 0 for no effect and ±100 for the full control effect
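Secreted IL-1B measured by AlphaLISA bead assay after 16 h compound exposure of THP-1 cells; compounds (final up to 57.5 uM) added 1 h before LPS (250 ng/mL) and ATP (1.25 mM) stimulation; lower signal means less secretion.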
S-ASM inh: blocks human secretory acid sphingomyelinase; P17405; placental ASM, HMU-PC fluorogenic substrate, 60 min; Potency, µM (titrated, usually from 57.5 µM), for the others: at the highest dose activity change, negative = inhibition, most hits filed as inhibitors; 340,000 compounds, 0.006% hits; also: potency is read from the fitted curve at half-maximal effect
Target sequence (P17405 47-631 limits assumed): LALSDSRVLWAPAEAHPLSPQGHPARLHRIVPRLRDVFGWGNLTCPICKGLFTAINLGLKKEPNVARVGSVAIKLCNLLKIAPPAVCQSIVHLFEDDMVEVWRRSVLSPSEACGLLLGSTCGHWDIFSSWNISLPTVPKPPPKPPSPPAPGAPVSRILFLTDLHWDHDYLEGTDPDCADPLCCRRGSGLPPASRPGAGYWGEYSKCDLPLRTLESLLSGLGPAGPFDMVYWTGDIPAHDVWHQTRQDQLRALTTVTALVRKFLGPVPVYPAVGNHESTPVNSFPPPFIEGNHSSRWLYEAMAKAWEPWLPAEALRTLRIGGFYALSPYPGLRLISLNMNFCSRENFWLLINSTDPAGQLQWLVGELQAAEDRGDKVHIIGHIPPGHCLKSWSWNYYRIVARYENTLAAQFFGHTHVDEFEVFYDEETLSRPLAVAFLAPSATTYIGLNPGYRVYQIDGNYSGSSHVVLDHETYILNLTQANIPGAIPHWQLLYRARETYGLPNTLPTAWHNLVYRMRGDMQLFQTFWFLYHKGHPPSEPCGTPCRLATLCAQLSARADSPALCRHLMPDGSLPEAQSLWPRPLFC
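Fluorogenic HMU-PC substrate (9 uM final) is turned over by placental ASM in 60 min at 37 C after a 10 min compound preincubation. Reaction ended by alkaline stop (pH 10), with fluorescence read at 386/447 nm.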
HepG2 viability: kills HepG2 cells in TGF-b inhibitor counter-screen | HepG2 CAGA-GFP viability, ATP luminescence, 18 h | 410,000 compounds, 0.76% hits | Potency, µM (doses to about 46.1 µM), for the others: at the top dose activity change, negative = cytotoxicity, hits mostly cytotoxic; also: potency is read from the fitted curve at half-maximal effect
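HepG2 CAGA-GFP cells (1000/well, DMEM with 1% FBS) received compound, then TGF-beta at 500 pg/mL final, and were incubated 18 hours at 37 degrees C. Viability was read by CellTiter-Glo luminescence. Media-only wells were set as complete cell-killing and DMSO as no toxicity.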
DT40 TDP1 no CPT: qHTS for Inhibitors of human tyrosyl-DNA phosphodiesterase 1 (TDP1): qHTS in cells in absence of CPT; DT40 Tdp1-/- hTDP1 cells, no CPT, ATP luminescence, 48 h; Potency, µM (highest dose often 46.2 µM), inactives show top-dose activity change, negative = growth inhibition, usual class: inhibitors; 420,000 compounds, 15% hits; AID 686978, 2013; also: potency is read from the fitted curve at half-maximal effect; % is scaled to controls: 0 for no effect and ±100 for the full control effect; nearly all actives have a fitted effect of over 55% in size
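No-CPT arm: Tdp1-/-;hTDP1 DT40 cells (400/well) plus compounds, incubated ≥48 hr at 37 °C. Readout CellTiter-Glo luminescence.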
TGFb SMAD3 inh: blocks TGF-b signaling. HepG2 CAGA-GFP TGF-b/SMAD3 reporter, GFP fluorescence, 18 h; TGF-beta stimulated, 500 pg/mL final. Potency, µM (titrated, usually from 46.1 µM), for inactives: top-dose activity, negative = inhibition, most hits filed as inhibitors. 410,000 compounds, 1.2% hits; also: potency is read from the fitted curve at half-maximal effect; % is scaled to controls: 0 for no effect and ±100 for the full control effect; nearly all actives have a fitted effect of over 65% in size
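Read-out: total well GFP (ex488/em500-530) summed from mean per-cell fluorescence. Cells: HEPG2 CAGA-GFP, 1% FBS DMEM, 18 h at 37 degrees C with 500 pg/mL final TGF-beta. Unstimulated wells served as the full-inhibition control; stimulated DMSO wells = 0%.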
TDP1 cell CPT: DT40-hTDP1 cell growth loss with CPT; chicken DT40 Tdp1-/-;hTDP1 cells + 20 nM CPT, ATP luminescence, 48 h; Potency, µM (top dose mostly 46.2 µM), for the others: at the highest dose activity change, negative = growth inhibition, hits mostly inhibitors; 420,000 compounds, 12% hits; also: potency is read from the fitted curve at half-maximal effect; % is scaled to controls: 0 for no effect and ±100 for the full control effect; nearly all actives have a fitted effect of over 55% in size
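Chicken DT40 Tdp1-/- cells stably complemented with human TDP1 were seeded at 400 cells/well in medium containing 20 nM camptothecin, exposed to pin-transferred compounds, and grown at 37 °C for at least 48 hr. Viability was read as ATP luminescence.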
The depositor's hits bear a star; ? = inconclusive; · = no result shown; [ ] = dose if it differs, or a comment. Sampled rows, rich in hits. Any-hit rate of the full collection: about 19%. Unless noted, calls follow the shape of the dose curve; as a rule, active = well fitted curve in the direction sought with a large enough effect; inconclusive = small, poorly fitted or top-dose-only effect, or another doubt; inactive = no such curve, though single readings can be large; an effect the other way counts as inactive or inconclusive.

SMILES	IL-1B inflam inh	S-ASM inh	HepG2 viability	DT40 TDP1 no CPT	TGFb SMAD3 inh	TDP1 cell CPT
Cn1ccc2cc(-c3ccc4ncnc(NCc5cccs5)c4c3)ccc21	·	-13%	-25%	·	?	·
COc1ccc2nc3sc(C(=O)N4CCN(c5ccccc5)CC4)cc3cc2c1	·	·	0%	-5%	-19%	11%
COc1ccc(-c2nc(NCCN(C)C)nc3ccsc23)c(C)c1	-53*	·	-42%	?	8%	?
CC(CNC(=O)C1CCN(Cc2cc3ccccc3n2Cc2ccccc2)CC1)c1ccccc1 (stereo not given)	·	·	-26%	16µM*	-1%	23µM*
COc1ccc([C@H]2C[C@@H](O)[C@H](n3cc(-c4ccc(F)cc4)nn3)CN2CC2CCCCC2)cc1	3	·	-7%	6.5µM*	15%	?
CC(C)c1ccccc1NC(=O)CNCCc1ccc(C(F)(F)F)cc1	-6	-1%	-57%	26µM*	?	?
O=C(COc1ccccc1Cl)NCc1ccco1	-4	0%	-5%	-26%	-2%	-5%
COc1ccc(CC(=O)Nc2ccc(S(=O)(=O)N3CCC(C)CC3)cc2)c(OC)c1	-10	-1%	2%	8.2µM*	?	?
O=C(COC(=O)c1ccc(O)cc1)NCC1COc2ccccc2O1 (stereo not given)	22	3%	-35%	-12%	?	2%
Cc1cc(Nc2ccc(Br)c(C)c2)n2nc(-c3ccco3)nc2n1	·	·	-30%	21µM*	?	?
COc1ccc(-c2c(-c3ccc(O)cc3O)n[nH]c2C)cc1OC	16	0%	-3%	18µM*	29%	?
COc1cccc(OCCOc2ccc(/C=C3\C(=N)N4N=C(S(C)(=O)=O)SC4=NC3=O)cc2OC)c1	1	-11%	1%	-3%	8%	-13%
O=C(COc1ccc(Br)cc1)N(Cc1nnc(-c2ccccc2Cl)o1)C1CC1	-4	·	-44%	23µM*	-10%	23µM*
Cc1cc(C)c2[nH]c(C(=O)N3CCC(n4nccc4NC(=O)C4CC4)CC3)c(C)c2c1	4	-2%	12%	?	-27%	-4%
COc1ccccc1CCNC(=O)C1CCN(c2nc3ccccc3nc2C(F)(F)F)CC1	·	·	-5%	7.3µM*	-2%	16µM*
Clc1cccc(CSc2ncnc3c2ncn3C2CCCCO2)c1 (stereo not given)	-24	-3%	2%	16µM*	-6%	?
COc1ccccc1C(=O)NCCC(=O)Nc1ccc(S(=O)(=O)N2CC(C)CC(C)C2)cc1 (stereo not given)	?	-3%	0%	?	?	?
COc1ccc(C(=O)N=c2sc3c(C)ccc(OC)c3n2C)cc1OC	-27	36%	-9%	5.8µM*	-6%	5.2µM*
C=C1CCC[C@]2(C)C[C@H]3OC(=O)C(CN4CCOCC4)[C@H]3C[C@@H]12 (stereo not given in full)	-74*	4%	17%	?	?	?
COc1ccc(-c2[nH]ncc2C(=O)NCc2ccccc2C)cc1	·	·	-7%	-12%	·	-8%
CCOC(=O)N1CCN(C(=O)c2cc(-c3ccc(F)cc3)[nH]c2C)CC1	-10	-3%	-2%	21µM*	-10%	?
COc1ccc(-n2nc(C(=O)N3CCN(c4ccccc4OC)CC3)c3c4ccccc4n(C)c3c2=O)cc1Cl	·	·	-25%	-25%	0%	-19%
C=C(C)c1cccc(C(C)(C)NC(=O)N(Cc2ccccc2)Cc2ccco2)c1	-19	0%	-1%	21µM*	19%	16µM*
CNC(=O)OCN1C(=O)C2CC=CCC2C1=O (stereo not given)	9	1%	18%	-5%	30%	?
CCC(=O)N(CC(=O)Nc1sc(C)c(C)c1C(N)=O)C1CCCC1	17	-1%	0%	13µM*	-2%	23µM*
SMILES	IL-1B inflam inh	S-ASM inh	HepG2 viability	DT40 TDP1 no CPT	TGFb SMAD3 inh	TDP1 cell CPT
COc1cnc(-c2ccccn2)nc1Sc1ccc(Cl)cc1	33	-7%	-22%	1.5µM*	0%	1.3µM*
COc1ccccc1N1CCN(C(=O)c2cc3ccc4ccc(C)[nH]c4c3n2)CC1	·	·	-41%	21µM*	?	?
CC1CC(C)CN(C(=O)Cn2c(SCC(=O)N3CCc4ccccc4C3)nc3ccccc32)C1 (stereo not given)	-24	2%	8%	21µM*	?	?
CCCSC1=N/C(=C\C=C\c2ccco2)C(=O)S1	-7	-17%	-14%	18µM*	-17%	26µM*
C#CCN(Cc1ccco1)C(=O)c1ccc(OC2CCN(Cc3ccccn3)CC2)cc1	-13	·	-27%	?	3%	18µM*
CCNC(=O)C1CCN(c2nc3ccccc3nc2C(F)(F)F)CC1	·	·	5%	?	2%	?
Cc1ccccc1C(=O)NNC(=S)NC(=O)c1cccnc1	37	4%	-11%	?	0%	?
CCN(CC)CC(=O)Nc1ccc(C)cc1C(=O)c1ccccc1	5	2%	-9%	?	3%	-20%
COc1ccc(-c2cn3nc(N4CCCC(C(=O)NCc5ccccc5C)C4)sc3n2)cc1 (stereo not given)	·	·	-20%	10µM*	0%	13µM*
COc1ccc(NC2=Nc3cccc4cccc2c34)cc1	-8	-9%	6%	26µM*	-22%	?
COc1ccc(N2CCN(Cc3csc(C)c3-c3ccc(C)cc3)CC2)cc1	-14	-13%	-29%	?	-13%	?
Cc1ccc(OCC(=O)NC(=S)Nc2ccc(S(=O)(=O)Nc3cc(C)on3)cc2)c(Br)c1	0	-4%	-1%	-5%	2%	1%
Cc1ccc(NC(=O)C(=O)NCC(c2ccc3c(c2)OCO3)N2CCN(C)CC2)c(C)c1 (stereo not given)	·	·	-12%	?	13%	?
COCCNC(=O)c1ccccc1NC(=O)c1nsc2ccccc12	·	·	-34%	?	?	?

High-throughput results as filed in PubChem BioAssay.
